Several values for one entry are separate records, joined by “and”; a condition that tells them apart may be missing. Identical values can stand only once. This is part of a sample that, as a whole, favours compounds with a hit. Of some 83,000 tested, about 20% had one in any assay.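 Single-concentration screen, 48 h exposure, 96-well plates. Endpoint: percent growth. Below 10 = active.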 Values without a mark were called inactive. Activity calls are given as the source filed them.
test system: OVCAR-4 ovarian; assay: NCI-60 one-dose screen, 48 h (100 = growth as untreated, 0 = no growth, -100 = all killed); conditions: 10 µM unless noted

Row | SMILES | growth
1 | N#CC(C#N)=Cc1cccc(F)c1 | 110%
2 | CN(C)c1ccc(C=C2C(=O)NC(=O)NC2=O)cc1 | 116%
3 | [N-]=[N+]=CC(=O)CCC(=O)C=[N+]=[N-] | 108%
4 | CC1=C2[C@H]3OC(=O)[C@@H](C)[C@@H]3CC[C@@]2(C)C=CC1=O | 110%
5 | O=[N+]([O-])c1ccc2scc3c4ccccc4nc-3c2c1 | -88.5% (active)
6 | Cc1cc(NC(=O)NCCCOc2ccc(N3C(N)=NC(N)=NC3(C)C)cc2Cl)ccc1S(=O)(=O)F | 34.5%
7 | Nc1c(Cl)c(Cl)nc(C(=O)O)c1Cl | 95.4%
8 | Cn1cc(C(=O)C[n+]2ccccc2)c2ccccc21 | 90.4%
9 | C[C@]12CCC(=O)C[C@@H]1CC[C@@H]1[C@@H]2CC[C@]2(C)[C@@H](OC(=O)N(CCCl)N=O)CC[C@@H]12 | 72.6%
10 | NC1CN2CCC1CC2 (centres undefined) | 106%
11 | O=C(O)C1C(C(=O)O)C2(Cl)C(Cl)=C(Cl)C1(Cl)C2(Cl)Cl (centres undefined) | 105% and 110%
12 | O=C1NC(=O)C(=C/C=C/c2ccccc2)C(=O)N1 | 26.8%
13 | c1ccc(CCN2CCCCC2)nc1 | 99.3%
14 | O=[N+]([O-])c1cc(Br)c(O)c(Br)c1 | 122%
15 | Cc1cc(Br)c([N+](=O)[O-])cc1[N+](=O)[O-] | 113%
16 | C[C@]12CC[C@@H](OC(=O)N(CCCl)N=O)C[C@@H]1CC[C@@H]1[C@@H]2CC[C@]2(C)C(=O)CC[C@@H]12 | 73%
17 | CCOC(=O)C1C(C=C(C)C)C1(C)C (centres undefined) | 116%

Row | SMILES | growth
18 | N[C@@H](CCC(=O)CCl)C(=O)O | 112% [20 µM]
19 | Oc1ccc(O)c(Cl)c1 | 107% and 104%
20 | CC(C)c1cccc(C(C)C)c1O | 107% and 95.3%
21 | N#CC(C#N)=C(C#N)C#N | 104%
22 | CC(C)CCC1C(=O)NC(=O)NC1=O | 99.2%
23 | COc1ccc(N)cc1N | 97.6%
24 | CC1OC(=O)C(C(C)C)NC(=O)C(C(C)C)OC(=O)C(C(C)C)NC(=O)C(C)OC(=O)C(C(C)C)NC(=O)C(C(C)C)OC(=O)C(C(C)C)NC(=O)C(C)OC(=O)C(C(C)C)NC(=O)C(C(C)C)OC(=O)C(C(C)C)NC1=O (centres undefined) | -17% (active)
25 | C[C@H](O)CCC(=O)c1ccoc1 | 117%
26 | CCCCCCCCCCCCCCCCCC1OCC(COC(=O)O[C@@H](C(=O)O[C@H]2C[C@@]3(O)[C@@H](OC(=O)c4ccccc4)[C@@H]4[C@]5(OC(C)=O)CO[C@@H]5C[C@H](O)[C@@]4(C)C(=O)[C@H](OC(C)=O)C(=C2C)C3(C)C)[C@@H](NC(=O)c2ccccc2)c2ccccc2)O1 (some centres undefined) | 67.4%
27 | O=c1[nH]c(=O)[nH]c(=O)[nH]1 | 119%
28 | O=CC1(c2ccccc2)CCN(Cc2ccccc2)CC1 | 103%
29 | CC(=O)c1cccc(S(=O)(=O)F)c1 | 114%
30 | CC(=O)Nc1nc2c(s1)C1=CC[C@H]3[C@@H]4CC[C@H](OC(C)=O)[C@@]4(C)CC[C@@H]3[C@@]1(C)CC2 | 69.4%
31 | CC1=CC(=O)CCC12CCOC2=O (centres undefined) | 93.8%
32 | CCC1CCC(=O)O1 (centres undefined) | 96.6% and 112%
33 | CN(C)C(=S)SSC(=S)N(C)C | 107% and 106%
34 | COc1ccc(N)cc1OC | 96.8%

From PubChem BioAssay (NCI)
